From PubChem BioAssay AID588342 (National Center for Advancing Translational Sciences (NCATS), 2011)
Among all 360,000 compounds or so, about 25,000 (6.9%) were called active. Not shown: some 9% with an inconclusive outcome. Shown is part of a subset that was picked to be rich in actives. Unmarked numbers belong to inactive results. Calls come from the whole dose curve; as a rule, active = well fitted inhibition curve with a large enough effect; inconclusive = small, poorly fitted or top-dose-only effect; inactive = flat fitted curve, though single readings scatter.
Note: nearly all actives have a fitted effect of over 55% in size.
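Throughout, for activity change, negative = inhibition: plate controls were vehicle for no effect and reference inhibitor for full effect.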

What follows are molecules tested against Luciferin 4-monooxygenase (Photinus pyralis) (UniProt P08659) (assay: qHTS profiling assay for firefly luciferase inhibitor/activator using purifed enzyme and Km concentrations of substrates (counterscreen for miR-21 project)). Details: purified FLuc, luminescence inhibition; series mostly up to 57.5 µM; activity change, negative = inhibition: at the top concentration.
Luciferin 4-monooxygenase (Photinus pyralis), sequence (P08659 whole entry, looked up): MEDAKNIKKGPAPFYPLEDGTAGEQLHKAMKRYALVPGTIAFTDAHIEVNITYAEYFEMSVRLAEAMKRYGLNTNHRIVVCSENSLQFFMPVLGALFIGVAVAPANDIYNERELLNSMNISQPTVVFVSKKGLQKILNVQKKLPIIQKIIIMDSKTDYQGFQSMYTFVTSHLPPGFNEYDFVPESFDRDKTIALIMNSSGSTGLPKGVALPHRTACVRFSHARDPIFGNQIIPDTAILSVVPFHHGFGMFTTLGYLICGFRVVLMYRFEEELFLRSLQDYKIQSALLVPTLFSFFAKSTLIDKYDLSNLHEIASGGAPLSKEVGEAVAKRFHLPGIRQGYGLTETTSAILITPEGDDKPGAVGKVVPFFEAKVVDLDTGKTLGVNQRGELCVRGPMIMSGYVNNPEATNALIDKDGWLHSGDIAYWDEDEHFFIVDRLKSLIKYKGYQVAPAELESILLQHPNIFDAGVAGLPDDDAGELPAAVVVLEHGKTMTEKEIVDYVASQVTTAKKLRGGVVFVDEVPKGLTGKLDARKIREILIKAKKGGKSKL
Text: MLPCN Grant: 1 R21 NS059478-01 (miR-21 grant) Assay Provider: NCGC NCGC Assay Overview: Firefly (Photinus pyralis) luciferase is one of the most commonly used transcriptional reporters for a number of reasons. It is considered one of the more dynamically responsive reporters -that is, responsive to changes in reporter transcription - as it requires no post-translational modifications and is enzymatically active directly after protein synthesis (Wood, 1998). Additionally, the half-life of the luciferase protein is short relative to other reporter-gene products (Wood, 1995). Whereas reporters with long half-lives potentially allow for increased signal due to accumulation of reporter-gene product, once accumulated in the cell, dynamic changes in reporter-gene expression may be difficult to detect(Fan and Wood, 2007; Almond et al., 2004). It has been shown that wild-type P. pyralis luciferase has a half-life of approximately […] hours in mammalian cells (Thompson et al., 1991). Firefly luciferase reporter-gene assays are also generally considered one of the most sensitive assay types (Wood, 1995; Wood, 1998). Although light produced in a bioluminescence reaction is of lower intensity than that produced during fluorescence emission, this is offset by little to no background light inherent to luminescent assays. Thus the luciferase reporter can be expressed at much lower levels than fluorescent proteins while still providing robust signal. # However, it was initially observed, in 1991, by Thompson et al., that compounds that resemble the substrates of firefly luciferase (FLuc) can act as competitive inhibitors of the enzyme, and that these compounds, upon interaction with luciferase in the cell, can actually stabilize the protein and increase its half-life. Accumulated intracellular FLuc protein can be measured as an increase in luminescence signal, upon addition of detection reagents (which contain high concentrations of FLuc substrates) commonly used in high-throughput screening. In cell-based reporter gene assays that use FLuc as the reporter gene to quantitate the potential influence of a given compound against the target biology, this apparent increase in luminescence can mistakenly be interpreted as identification of a compound that is active against the target of interest. This is the case for the miR-21 FLuc reporter gene assay used to identify inhibitors of the miR-21 pathway (PubChem AID 2289) - compounds of interest will inhibit miR-21 biogenesis/expression or activity, and are identified by causing an increase in luminescence, due to increased FLuc translation. However, FLuc inhibitory compounds that stabilize the FLuc protein will give an identical read-out, making it difficult to distinguish compounds that are active against the target from those active against FLuc. Previous profiling work to determine the prevalence of compounds that affect FLuc enzymatic activity (PubChem AID 411) identified that ~3% of the MLSMR library (then at ~72K) inhibited FLuc. […] Since the MLSMR had grown to ~350K compounds, and since it was expected that a significant percentage of compounds found active in the miR-21 FLuc assay would be FLuc inhibitors, the library was screened for activity against FLuc using a biochemical assay of purified FLuc and KM concentrations of FLuc substrates (D-luciferin and ATP).
NCGC Assay Protocol Summary: Reagents: 50mM Tris acetate, pH 7.5; 10mM Mg acetate; 10uM D-luciferin (Sigma #L9504); 10uM ATP; 0.01% Tween-20; 0.05% BSA; 10nM P. pyralis luciferase (Sigma #L9506) Control compounds used were two known firefly luciferase inhibitors (compounds (2) and (5) in Auld et al., 2010), and DMSO. […]
For COc1ccc(-c2noc(CN(C)S(=O)(=O)c3ccc(C)cc3)n2)cc1, the “activity change, negative = inhibition” value was -2.32%. CCC1(CC)NC(=O)N(Cc2nc3ccccc3s2)C1=O was tested, and the “activity change, negative = inhibition” value was 1.69%. In the case of CC(=O)Nc1ccc(NC(=O)CCCc2nc(-c3ccc(C(C)(C)C)cc3)no2)cc1, the Potency is reported as 2.69 µM (active). With CCOc1ccc2nc(/N=C/c3nc(-c4ccccc4)oc3O)sc2c1 the “activity change, negative = inhibition” value was 2.17%. In the case of Nc1c(C(=O)NCc2ccccc2)sc2nc3c(cc12)C(=O)CCC3, the “activity change, negative = inhibition” value is reported as 2.35%. For CN(C)c1ccc(S(=O)(=O)NCC(=O)NCC2CCCCC2)cc1[N+](=O)[O-], the “activity change, negative = inhibition” value was -1.38%. For CC(C)(Oc1ccc(Cl)cc1)C(=O)OCC(=O)NCCc1ccc(S(N)(=O)=O)cc1, the “activity change, negative = inhibition” value was 0.709%. CC(C)c1ccc(NC(=O)c2cc(S(=O)(=O)N3CCc4ccccc4C3)ccc2F)cc1 was tested, and the “activity change, negative = inhibition” value was -4.07%. For Cc1cc(C(=O)COC(=O)C2CC2)c(C)n1-c1ccc(F)cc1, the Potency was 0.169 µM (active). O=C(CSc1nc(-c2cccc(F)c2)[nH]c1-c1ccccc1)Nc1ccc2c(c1)OCO2 was tested, and the “activity change, negative = inhibition” value was -13.3%. For Cc1cc(NC(=O)C2CCC(CNS(=O)(=O)c3ccc(Br)s3)CC2)ccc1Br (stereo unspecified), the “activity change, negative = inhibition” value was -17.6%. For CCCc1cc(=O)[nH]c(SCc2cc(=O)oc3c(C)c(C)ccc23)n1, the “activity change, negative = inhibition” value was -14.4%. With COc1ccccc1Nc1nnc(SC(C)C(=O)NC2CC2)s1 (stereo unspecified) the “activity change, negative = inhibition” value was 3.74%. CCc1c(C)sc(NC(=O)c2cccs2)c1C(N)=O was tested, and the Potency was 6.75 µM (active). CCNC(=O)c1cccc(NC(=O)C2CC(=O)N(CCc3ccccc3)C2)c1 (stereo unspecified) was tested, and the “activity change, negative = inhibition” value was -1.73%. In the case of Cc1ccsc1-c1cc(C(=O)O)c2c(ccc3ccccc32)n1, the Potency is reported as 5.36 µM (active). Cc1ccc(-c2csc(NC3OC(=O)c4ccccc43)n2)cc1 (stereo unspecified) was tested, and the “activity change, negative = inhibition” value was -17.7%. In the case of CCC(=O)N1CCc2cc(S(=O)(=O)NC(C(=O)NCCc3ccc(C)cc3)C(C)C)ccc21 (stereo unspecified), the “activity change, negative = inhibition” value is reported as -4.06%. In the case of CCC(=O)N1CCCc2ccccc21, the “activity change, negative = inhibition” value is reported as -1.02%. For Cc1ccc2nc(N3CCN(c4cccc(Cl)c4)CC3)c3nnnn3c2c1, the “activity change, negative = inhibition” value was -5.21%. COc1cc(Cl)ccc1OCc1cc(C(=O)N2CC[C@@H]3CCCC[C@H]3C2)no1 was tested, and the Potency was 23.9 µM (active). In the case of COc1cccc(NC(=O)CN(C)C(=O)CSC(=S)N2CCCC2)c1, the “activity change, negative = inhibition” value is reported as 2.27%. In the case of COc1ccccc1Oc1ccc(N/C=C2/CCCC2=O)cc1, the “activity change, negative = inhibition” value is reported as -13.2%. With COc1ccc2nc(SCc3ccccc3)nc(C)c2c1 the Potency was 2.69 µM (active). For Nc1c(Cl)cc(S(N)(=O)=O)cc1S(N)(=O)=O, the “activity change, negative = inhibition” value was 1.02%. With O=c1oc2ccccc2cc1-c1csc(Nc2ccc(O)cc2)n1 the Potency was 5.36 µM (active). For COc1ccc(C(=O)OCC(=O)N2CC(=O)Nc3ccccc32)cc1Br, the “activity change, negative = inhibition” value was -0.738%. In the case of O=C(Nc1n[nH]c(C(F)(F)F)n1)c1cccs1, the “activity change, negative = inhibition” value is reported as 2.94%. In the case of CN1CCNC(=O)C1CC(=O)N1CC=C(c2ccc(F)cc2)CC1 (stereo unspecified), the “activity change, negative = inhibition” value is reported as -1.89%. CCN(CC)S(=O)(=O)c1ccc2c(c1)nc(CN(C)C(=O)Nc1ccc(Cl)cc1)n2C was tested, and the “activity change, negative = inhibition” value was -19.2%. In the case of CCc1ccc(-c2cc(C(=O)NCc3ccco3)c3ccccc3n2)s1, the Potency is reported as 5.36 µM (active). In the case of COc1ccc(C2CC(c3cccs3)=NN2c2ccc(F)cc2)cc1OC (stereo unspecified), the “activity change, negative = inhibition” value is reported as -19.9%. CS(=O)(=O)Nc1ccccc1C(=O)OCC(=O)NC1CC1 was tested, and the “activity change, negative = inhibition” value was 0.298%. With O=C(CSc1oc(-c2ccccc2)nc1S(=O)(=O)c1ccc(Br)cc1)NC1CCCCC1 the “activity change, negative = inhibition” value was -1.57%. For COc1cccc(C(=O)Nc2ccc(-c3cc(C(F)(F)F)nn3-c3ccccc3)cc2)c1, the “activity change, negative = inhibition” value was 3.97%. CC(=O)c1ccc(N2CCN(CC(O)c3ccccc3)CC2)cc1 (stereo unspecified) was tested, and the “activity change, negative = inhibition” value was 4.54%. For Cc1nc(N2CCOCC2)c2c(C(=O)NCc3cccc(Cl)c3)c(C)oc2n1, the “activity change, negative = inhibition” value was -2.72%. In the case of Cc1ccc(-c2nn(-c3cccc(F)c3)cc2CNCCc2ccncc2)o1, the Potency is reported as 15.1 µM (active). In the case of CCN(CC)c1ccc(/C=N/NC(=O)c2cnccn2)c(O)c1, the Potency is reported as 9.53 µM (active). COc1cc(OC)c(NC(=O)Cc2ccc(-n3c(C)nc4cccnc43)cc2)cc1Cl was tested, and the “activity change, negative = inhibition” value was -14.7%. With COCCn1c(C)cc(C(=O)CSc2ncnc3sc4c(c23)CCC4)c1C the activity change, negative = inhibition was 8.69% [at 2.3 µM]. With O=C(c1ccc(C(F)(F)F)cc1)N1CCC(c2nc(-c3ccc(S(=O)(=O)N4CCCC4)cc3)no2)CC1 the “activity change, negative = inhibition” value was -8.47%. In the case of O=S(=O)(NC1CC1)c1ccc(Cl)cc1, the “activity change, negative = inhibition” value is reported as -1.93%. COc1ccc(N2CCN(S(=O)(=O)CCNC(=O)C(c3ccccc3)c3ccccc3)CC2)cc1 was tested, and the “activity change, negative = inhibition” value was 7.73%. CNC(=S)NNC(=O)c1sccc1OCc1ccccc1 was tested, and the “activity change, negative = inhibition” value was 0.426%. With C/C=C/c1ccc(OCCOc2ccc(C=O)cc2OC)c(OC)c1 the “activity change, negative = inhibition” value was 11.6%. With Nc1ccn(CC(=O)N2CCN(c3ccccn3)CC2)c(=O)n1 the “activity change, negative = inhibition” value was -1.29%. COC(=O)c1cc(NC2c3ccccc3C(=O)N2c2ccc(Cl)cn2)cc(C(=O)OC)c1 (stereo unspecified) was tested, and the Potency was 6.01 µM (active). With CN(C(=O)CSc1nnc(Nc2ccccc2)s1)C1CCS(=O)(=O)C1 (stereo unspecified) the Potency was 16.9 µM (active). For Cc1c2cnn(-c3ccccc3)c(=O)c2c(C)n1C(C)C(=O)Nc1ccc(Br)cc1F (stereo unspecified), the “activity change, negative = inhibition” value was -16.5%. In the case of Cc1ccc2cc(/C=N/NC(=O)[C@@H]3CCCN3)c(Cl)nc2c1, the “activity change, negative = inhibition” value is reported as -3.8%.
